# According to PubChem BioAssay:
# “And” between values parts separate entries of the source, which are not always exact repeats. Equal entries are not always repeated. More than one record can exist for a structure, and the calls need not agree. The source made the active and inactive calls.
# Key:
# [1] = tested on: Hepatitis C virus NS3 helicase; assay: HCV NS3 helicase inhibitors, primary screen, biochemical, fluorescence polarization, LOPAC1280 library (AID 687035; in the data active = inhibition above about 37%); conditions: Purified HCV NS3 helicase, Cy5-dT15 ssDNA binding fluorescence polarization; stronger effect = higher value; concentration not given here
# [2] = Cy5 fluorescence quenching or enhancement artefacts, artefact control for HCV NS3 helicase inhibitor project, biochemical, LOPAC1280 (AID 687037; call rule not given here); conditions: Cy5-DNA-NS3h complex fluorescence interference counterscreen
# [3] = phospholipid biosynthesis inhibitors in animal cells, primary screen, cell-based, LOPAC library, screen 4 (AID 1347384; call rule not given here); conditions: phospholipid biosynthesis inhibition screen, at 10 µM
# [4] = viability rescue of complex I mutant cybrids, primary screen, cell-based, galactose medium, ATP luminescence (AID 1645843;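 active = z-score of at least 1.8 in each of two replicates, scored against plate mean and spread of sample wells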;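 also: positive z means more ATP and so rescue of galactose-driven cybrid death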); conditions: complex I mutant cybrid cells, 72 h, stronger effect = higher value
# [5] = LFS_MB_1R medulloblastoma cell growth inhibition, synergistic combos for chromothripsis tumors, cisplatin or BGB combos (AID 1671452); conditions: LFS_MB_1R medulloblastoma cells, stronger effect = higher value;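 also: cells exposed for 96 hours before readout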
# [6] = CRL2098 osteosarcoma cell growth inhibition, synergistic combos for chromothripsis tumors, BGB or cisplatin IC20 combos (AID 1671454); conditions: CRL2098 osteosarcoma cells, drug combinations, stronger effect = higher value;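 also: cells exposed for 96 h before readout; 0% = vehicle DMSO and 100% = killing by high DMSO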
# [7] = HD-MB03 medulloblastoma cell growth inhibition, synergistic combos for chromothripsis tumors, BGB or cisplatin IC20 combos (AID 1671455; in the data active = inhibition above about 83%;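 also: 0% = vehicle DMSO and 100% = high DMSO as cytotoxic control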); conditions: HD-MB03 medulloblastoma cells, stronger effect = higher value
# [8] = UWB1.289 ovarian carcinoma cell growth inhibition, synergistic combos for chromothripsis tumors, BGB or cisplatin combos (AID 1671456); conditions: UWB1.289 ovarian carcinoma cells, stronger effect = higher value;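 also: cells exposed to compound for four days; 0% = vehicle DMSO and 100% = killing by high DMSO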
# [9] = LFS_MB_2R medulloblastoma cell growth inhibition, synergistic combos for chromothripsis tumors, cisplatin combos (AID 1671457); conditions: LFS_MB_2R medulloblastoma cells, stronger effect = higher value;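 also: cells exposed to compound for four days before readout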
# [10] = UWB1.289_BRCA1 ovarian cancer growth, cell-based, BGB or cisplatin combinations (AID 1671459); conditions: UWB1.289 BRCA1 ovarian carcinoma, drug combinations, stronger effect = higher value
# [11] = human astrocyte viability loss, single and combined drugs, cytotoxicity control for chromothriptic childhood tumor combination screen, cell-based, BGB or cisplatin IC20 combos (AID 1671460); conditions: Human astrocytes, drug combinations, stronger effect = higher value;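 also: cells exposed to compounds for 96 hours before viability readout; 0% = vehicle and 100% = killing control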
# [12] = growth inhibition of CRL1545 osteosarcoma cells, cell-based, cisplatin and BGB IC20 combos (AID 1671464); conditions: stronger effect = higher value;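 also: cells exposed to compound for 96 hours before readout; 0% = vehicle DMSO and 100% = high DMSO killing control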
# [13] = kinase inhibitors against Plasmodium liver-stage infection, cell-based, known kinase inhibitor set, luminescence, hepatoma host viability (AID 624392; call rule not given here;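 also: infected cells incubated roughly two days before readout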); conditions: Plasmodium liver stage in hepatoma cells, luciferase luminescence, concentration not given here; liver cell % of control: measured here: host liver cell viability; parasite % of control: stronger effect = lower value
# [14] = liver-stage malaria parasite growth inhibition, primary screen, cell-based, HepG2, luciferase luminescence, HepG2 viability (AID 624349; in the data active = parasite load remaining mostly below about 12%, no sharp cut-off; inactive = mostly above about 10%;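 also: 100% = mean of DMSO negative control wells on the same plate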); conditions: P. berghei liver stage in HepG2, luciferase luminescence, concentration not given here; parasite load remaining: stronger effect = lower value; viability: measured here: HepG2 viability without parasites
# [15] = hESC survival regulators, cell-based (AID 493140; call rule not given here;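 also: cells exposed to compounds for four days before counting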); conditions: human embryonic stem cell survival screen; stronger effect = higher value
# [16] = target: Mitogen-activated protein kinase 7 (Homo sapiens) (UniProt Q13164); assay: ERK5 transactivation activators in reporter cells, primary screen, cell-based, HTS (AID 1508626;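 active = luciferase signal above three times the same-plate solvent-only control wells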;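 also: luciferase driven by Gal4-ERK5 fusion binding five Gal4 sites before minimal TATA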); conditions: HeLa Gal4-ERK5 transactivation, 18 h, at 5 µM, stronger effect = higher value
# [17] = target: NAD(+) hydrolase SARM1 (Homo sapiens) (UniProt Q6SZW1); assay: SARM1 TIR NADase inhibitors, cell lysate, NAD-Glo luminescence (AID 1508614;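 active = compound whose remaining NAD level is above about 45 nM, limit read from the data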;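 also: higher remaining NAD means stronger inhibition of SARM1 NADase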); conditions: SAM-TIR HEK293T lysate NADase, at 1 µM, stronger effect = higher value
# [18] = target: Tyrosine-protein kinase ABL1 (Homo sapiens) (UniProt P00519); assay: PubChem AID 493040; conditions: kinase panel binding, pKi
# [19] = measured here: combination with BGB IC40, at 0.05 µM
# [20] = measured here: combination with cisplatin, at 0.5 µM
# [21] = measured here: combination with cisplatin, at 5 µM
# [22] = measured here: combination with BGB at IC20, at 0.5 µM
# [23] = measured here: combination with cisplatin at IC20, at 0.5 µM
# [24] = measured here: combo with BGB at IC20, at 0.5 µM
# [25] = measured here: combo with cisplatin at IC20, at 0.5 µM
# [26] = measured here: inhibition with BGB combination, at 0.05 µM
# [27] = measured here: inhibition with cisplatin combination, at 0.05 µM
# [28] = BGB combination, concentration series, at 5 µM
# [29] = cisplatin combination, concentration series, at 5 µM
# [30] = measured here: combo with BGB IC20, at 0.5 µM
# [31] = measured here: combo with cisplatin IC20, at 0.5 µM
# [32] = measured here: with BGB IC20 combination, at 0.5 µM
# [33] = measured here: with cisplatin IC20 combination, at 0.5 µM
# Sequence of Mitogen-activated protein kinase 7 (Homo sapiens) (Q13164 whole entry, looked up, the tested form may be a part): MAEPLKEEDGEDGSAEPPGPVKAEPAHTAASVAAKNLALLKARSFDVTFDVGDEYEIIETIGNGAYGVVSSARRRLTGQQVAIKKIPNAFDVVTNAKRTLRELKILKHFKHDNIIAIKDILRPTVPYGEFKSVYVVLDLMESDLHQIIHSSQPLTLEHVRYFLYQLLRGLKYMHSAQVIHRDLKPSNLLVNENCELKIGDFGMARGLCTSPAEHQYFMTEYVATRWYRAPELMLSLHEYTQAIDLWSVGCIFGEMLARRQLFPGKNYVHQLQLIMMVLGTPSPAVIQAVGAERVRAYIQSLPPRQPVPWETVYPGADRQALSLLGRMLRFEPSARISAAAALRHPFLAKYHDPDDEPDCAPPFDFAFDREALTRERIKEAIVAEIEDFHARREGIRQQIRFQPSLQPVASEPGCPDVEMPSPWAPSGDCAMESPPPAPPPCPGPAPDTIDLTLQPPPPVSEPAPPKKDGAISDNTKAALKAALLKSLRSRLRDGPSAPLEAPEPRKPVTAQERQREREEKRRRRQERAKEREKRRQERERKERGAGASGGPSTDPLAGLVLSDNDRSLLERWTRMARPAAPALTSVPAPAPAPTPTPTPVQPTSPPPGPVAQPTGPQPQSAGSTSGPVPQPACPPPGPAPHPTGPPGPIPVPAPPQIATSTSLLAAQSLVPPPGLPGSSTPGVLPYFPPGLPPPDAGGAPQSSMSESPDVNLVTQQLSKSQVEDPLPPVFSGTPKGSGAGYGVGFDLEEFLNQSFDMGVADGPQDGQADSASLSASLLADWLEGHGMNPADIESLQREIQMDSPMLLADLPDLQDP
# Sequence of NAD(+) hydrolase SARM1 (Homo sapiens) (Q6SZW1 whole entry, looked up): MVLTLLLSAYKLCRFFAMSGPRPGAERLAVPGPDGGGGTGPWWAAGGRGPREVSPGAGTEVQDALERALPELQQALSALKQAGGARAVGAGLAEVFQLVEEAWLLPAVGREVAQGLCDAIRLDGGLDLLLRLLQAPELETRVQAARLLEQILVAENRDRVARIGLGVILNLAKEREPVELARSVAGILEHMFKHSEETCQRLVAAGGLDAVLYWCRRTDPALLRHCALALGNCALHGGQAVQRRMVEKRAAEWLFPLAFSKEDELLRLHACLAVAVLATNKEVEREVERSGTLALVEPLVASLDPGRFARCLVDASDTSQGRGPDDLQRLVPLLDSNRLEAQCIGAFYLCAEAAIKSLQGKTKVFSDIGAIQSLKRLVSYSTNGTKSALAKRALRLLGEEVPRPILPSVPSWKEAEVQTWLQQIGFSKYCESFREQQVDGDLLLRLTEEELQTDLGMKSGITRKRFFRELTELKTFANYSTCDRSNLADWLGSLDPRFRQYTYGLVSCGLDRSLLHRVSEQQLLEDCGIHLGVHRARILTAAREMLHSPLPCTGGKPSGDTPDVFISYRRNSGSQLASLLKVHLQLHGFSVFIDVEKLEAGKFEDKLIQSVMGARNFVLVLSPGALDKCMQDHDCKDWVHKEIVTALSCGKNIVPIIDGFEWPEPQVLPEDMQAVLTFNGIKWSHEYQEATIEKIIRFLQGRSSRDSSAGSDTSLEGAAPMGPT
# Sequence of Tyrosine-protein kinase ABL1 (Homo sapiens) (P00519 whole entry, looked up): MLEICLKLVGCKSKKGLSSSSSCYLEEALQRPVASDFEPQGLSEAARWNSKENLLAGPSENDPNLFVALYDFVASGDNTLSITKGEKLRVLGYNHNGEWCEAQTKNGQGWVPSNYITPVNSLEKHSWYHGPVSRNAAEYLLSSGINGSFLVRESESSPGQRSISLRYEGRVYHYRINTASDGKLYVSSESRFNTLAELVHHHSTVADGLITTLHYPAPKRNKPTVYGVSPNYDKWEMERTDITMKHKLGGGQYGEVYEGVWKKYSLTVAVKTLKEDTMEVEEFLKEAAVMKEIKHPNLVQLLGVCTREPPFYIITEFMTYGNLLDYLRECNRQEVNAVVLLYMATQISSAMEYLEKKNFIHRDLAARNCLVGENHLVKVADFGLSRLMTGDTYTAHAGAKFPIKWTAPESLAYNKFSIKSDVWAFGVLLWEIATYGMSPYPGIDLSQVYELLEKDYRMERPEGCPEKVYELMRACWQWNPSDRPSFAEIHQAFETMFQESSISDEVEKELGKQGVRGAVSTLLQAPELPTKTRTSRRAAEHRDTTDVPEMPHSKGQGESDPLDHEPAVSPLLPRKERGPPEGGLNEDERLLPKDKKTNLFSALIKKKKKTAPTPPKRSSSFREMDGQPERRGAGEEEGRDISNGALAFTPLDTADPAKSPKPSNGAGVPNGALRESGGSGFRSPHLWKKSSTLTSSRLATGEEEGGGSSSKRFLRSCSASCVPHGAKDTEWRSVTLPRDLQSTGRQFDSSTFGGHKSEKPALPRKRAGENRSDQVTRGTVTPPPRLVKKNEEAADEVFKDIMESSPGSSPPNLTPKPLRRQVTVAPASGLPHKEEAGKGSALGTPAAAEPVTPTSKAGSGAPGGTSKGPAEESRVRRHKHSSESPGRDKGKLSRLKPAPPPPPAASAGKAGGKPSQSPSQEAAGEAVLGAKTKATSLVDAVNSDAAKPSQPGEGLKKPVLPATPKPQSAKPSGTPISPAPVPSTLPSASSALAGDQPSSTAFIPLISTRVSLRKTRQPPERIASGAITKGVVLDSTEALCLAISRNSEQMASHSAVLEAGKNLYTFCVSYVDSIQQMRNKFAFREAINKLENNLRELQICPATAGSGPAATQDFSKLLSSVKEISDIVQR
smiles,measurement,setting,value
COc1cc2c(cc1OC)C1CC(=O)C(CC(C)C)CN1CC2 (centres undefined),inhibition,[1],-3% (inactive)
same,fluorescence ratio (interference),[2],1 (inactive)
same,outcome,[3],inactive
same,z-score,[4],0.245 (inactive)
CC(=O)Nc1nc(C)c(-c2ccc(Cl)c(S(=O)(=O)NCCO)c2)s1,inhibition,[5]; at 0.5 µM,1.54% (inactive)
same,inhibition,[5]; [19],-12.3%
same,inhibition,[5]; [20],15.7%
same,inhibition,[5]; [21],14.2%
same,inhibition,[6]; at 0.5 µM,17% (inactive)
same,inhibition,[6]; [22],5.45%
same,inhibition,[6]; [23],52.4%
same,inhibition,[7]; at 0.5 µM,14.3% (inactive)
same,inhibition,[7]; [24],17.8%
same,inhibition,[7]; [25],10.3%
same,inhibition,[8]; at 0.5 µM,10.9% (inactive)
same,inhibition,[8]; [26],10.4%
same,inhibition,[8]; [27],1.8%
same,inhibition,[9]; at 0.5 µM,9.32% (inactive)
same,inhibition,[9]; [20],10.4%
same,inhibition,[9]; [21],43.2%
same,inhibition,[10]; [28],22.7%
same,inhibition,[10]; at 0.5 µM,6.36% (inactive)
same,inhibition,[10]; [29],12.2%
same,inhibition,[11]; at 0.5 µM,23.1% (inactive)
same,inhibition,[11]; [30],23.7%
same,inhibition,[11]; [31],25.1%
same,inhibition,[12]; at 0.5 µM,-8.22% (inactive)
same,inhibition,[12]; [32],-13.7%
same,inhibition,[12]; [33],-7.2%
same,inhibition,"[12]; single agent, at 0.05 µM",-0.058%
same,inhibition,"[12]; single agent, at 5 µM",1.73%
Cc1cccc(-c2[nH]ncc2-c2ccc3ncccc3n2)n1,liver cell % of control,[13],102%
same,parasite % of control,[13],87.4% (inactive)
same,outcome,[3],inactive
same,z-score,[4],-0.39 (inactive)
Cc1ccc(O)c(C(CCN(C(C)C)C(C)C)c2ccccc2)c1 (centres undefined),parasite load remaining,[14],53.2% (inactive)
same,viability,[14],96.6%
same,z-score,[4],-0.5 (inactive)
C=C1C(=O)O[C@@H]2[C@H]3O[C@]3(C)CC/C=C(\C)CC[C@@H]12,survival,[15],0.167 (inactive)
same,parasite load remaining,[14],-0.555% (active) and 48% (inactive)
same,viability,[14],117% and 76.6%
same,luciferase signal,[16],92 AU (inactive)
CCOC(=O)N1CCN(/[N+]([O-])=N/Oc2ccc([N+](=O)[O-])cc2[N+](=O)[O-])CC1,outcome,[3],inactive
same,z-score,[4],-0.95 (inactive)
NC(=NCCCCCCN=C(N)N=C(N)Nc1ccc(Cl)cc1)N=C(N)Nc1ccc(Cl)cc1,remaining NAD,[17],10 nM (inactive)
CC[C@H](CC[C@@H](C)[C@H]1CC[C@H]2[C@@H]3CC=C4C[C@@H](O)CC[C@]4(C)[C@H]3CC[C@]12C)C(C)C,survival,[15],9.58 (inactive)
same,parasite load remaining,[14],99.6% (inactive)
same,viability,[14],72.8%
same,luciferase signal,[16],32 AU (inactive)
Nc1ncnc2c1c(-c1cnc3[nH]ccc3c1)nn2C1CCCC1,inhibition,[5]; at 0.5 µM,-19.1% (inactive)
same,inhibition,[5]; [19],-13.7%
same,inhibition,[5]; [20],-26.5%
same,inhibition,[5]; [21],69.1%
same,inhibition,[6]; at 0.5 µM,25.4% (inactive)
same,inhibition,[6]; [22],3.06%
same,inhibition,[6]; [23],36.8%
same,inhibition,[7]; at 0.5 µM,28.9% (inactive)
same,inhibition,[7]; [24],13%
same,inhibition,[7]; [25],41.5%
same,inhibition,[8]; at 0.5 µM,28.7% (inactive)
same,inhibition,[8]; [26],-4.92%
same,inhibition,[8]; [27],-7.06%
same,inhibition,[9]; at 0.5 µM,-21.4% (inactive)
same,inhibition,[9]; [20],-27.2%
same,inhibition,[9]; [21],59%
same,inhibition,[10]; [28],98.9%
same,inhibition,[10]; at 0.5 µM,22.9% (inactive)
same,inhibition,[10]; [29],106%
same,inhibition,[11]; at 0.5 µM,53.4% (inactive)
same,inhibition,[11]; [30],55.9%
same,inhibition,[11]; [31],46%
same,inhibition,[12]; at 0.5 µM,-8.52% (inactive)
same,inhibition,[12]; [32],-19%
same,inhibition,[12]; [33],-4.93%
same,inhibition,"[12]; single agent, at 0.05 µM",-24.4%
same,inhibition,"[12]; single agent, at 5 µM",98.2%
NC(=O)c1ccc(N(C(N)=O)c2c(F)cccc2F)nc1-c1ccc(F)cc1F,liver cell % of control,[13],98.2% and 93.2% and 92%
same,parasite % of control,[13],55.7% (inactive) and 44.1% (inactive) and 51.8% (inactive)
Clc1ccc(C(c2ccc(Cl)cc2)n2cc[n+](CC(OCc3ccc(Cl)cc3Cl)c3ccc(Cl)cc3Cl)c2)cc1 (centres undefined),outcome,[3],inactive
O=c1cc(N2CCOCC2)oc2c(-c3cccc4c3sc3ccccc34)cccc12,inhibition,[5]; at 0.5 µM,-39.7% (inactive)
same,inhibition,[5]; [19],-46.9%
same,inhibition,[5]; [20],-75.1%
same,inhibition,[5]; [21],-3.55%
same,inhibition,[6]; at 0.5 µM,-62.4% (inactive)
same,inhibition,[6]; [22],-46.6%
same,inhibition,[6]; [23],-92%
same,inhibition,[7]; at 0.5 µM,0.79% (inactive)
same,inhibition,[7]; [24],-1.46%
same,inhibition,[7]; [25],11.5%
same,inhibition,[8]; at 0.5 µM,-12.2% (inactive)
same,inhibition,[8]; [26],-24%
same,inhibition,[8]; [27],-24.1%
same,inhibition,[9]; at 0.5 µM,-22.4% (inactive)
same,inhibition,[9]; [20],-18.6%
same,inhibition,[9]; [21],-3.32%
same,inhibition,[10]; [28],44.6%
same,inhibition,[10]; at 0.5 µM,-11.7% (inactive)
same,inhibition,[10]; [29],12.1%
same,inhibition,[11]; at 0.5 µM,9.11% (inactive)
same,inhibition,[11]; [30],7.86%
same,inhibition,[11]; [31],13%
same,inhibition,[12]; at 0.5 µM,17.1% (inactive)
same,inhibition,[12]; [32],-25.4%
same,inhibition,[12]; [33],37.3%
same,inhibition,"[12]; single agent, at 0.05 µM",-18.4%
same,inhibition,"[12]; single agent, at 5 µM",-71.2%
CC(C)(O)c1cc2nc(-c3cnc(N)nc3)nc(N3CCOCC3)c2s1,liver cell % of control,[13],68.4% and 67.7% and 82.5%
same,parasite % of control,[13],539% (inactive) and 545% (inactive) and 563% (inactive)
Nc1ccc(C(=O)Nc2cccc(-c3nc(N4CCOCC4)c4oc5ncccc5c4n3)c2)cn1,parasite load remaining,[14],28.3% (inactive)
same,viability,[14],70.4%
same,liver cell % of control,[13],80.6% and 78.7% and 90.7%
same,parasite % of control,[13],109% (inactive) and 149% (inactive) and 242% (inactive)
O=C(/C=C/c1ccc(CN(CCO)CCc2c[nH]c3ccccc23)cc1)NO,inhibition,[5]; at 0.5 µM,88.5% (active)
same,inhibition,[5]; [19],0.114%
same,inhibition,[5]; [20],107%
same,inhibition,[5]; [21],101%
same,inhibition,[6]; at 0.5 µM,80.2% (active)
same,inhibition,[6]; [22],80.4%
same,inhibition,[6]; [23],75.9%
same,inhibition,[7]; at 0.5 µM,99.8% (active)
same,inhibition,[7]; [24],99.8%
same,inhibition,[7]; [25],100%
same,inhibition,[8]; at 0.5 µM,88.8% (active)
same,inhibition,[8]; [26],9.36%
same,inhibition,[8]; [27],34.8%
same,inhibition,[9]; at 0.5 µM,87.1% (active)
same,inhibition,[9]; [20],99.3%
same,inhibition,[9]; [21],107%
same,inhibition,[10]; [28],126%
same,inhibition,[10]; at 0.5 µM,95.2% (active)
same,inhibition,[10]; [29],130%
same,inhibition,[11]; at 0.5 µM,95.2% (active)
same,inhibition,[11]; [30],92%
same,inhibition,[11]; [31],97.1%
same,inhibition,[12]; at 0.5 µM,87.1% (active)
same,inhibition,[12]; [32],82.2%
same,inhibition,[12]; [33],89.4%
same,inhibition,"[12]; single agent, at 0.05 µM",86.9%
same,inhibition,"[12]; single agent, at 5 µM",94.5%
Oc1cccc(-c2nc(N3CCOCC3)c3oc4ncccc4c3n2)c1,parasite load remaining,[14],45.4% (inactive)
same,viability,[14],89.8%
same,liver cell % of control,[13],88.7% and 86.7% and 100%
same,parasite % of control,[13],326% (inactive) and 309% (inactive) and 81.9% (inactive)
same,outcome,[18],inactive
